The text below walks through data of PubChem BioAssay (Tox21).

Experiment [1] in a line: qHTS assay to identify small molecule agonists of the vitamin D receptor (VDR) signaling pathway - cell viability counter screen (AID 743224). Further: nearly all actives have a fitted effect of over 50% in size. Further: potency means the concentration at half of the fitted maximal effect. The method, boiled down: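 Luminescence from CellTiter-Glo, read after 30 min at room temperature, reports viability of VDR-bla cells treated with compounds for 16 h at 37C in the wells used for the beta-lactamase FRET read.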
Experiment [2] in a line: qHTS assay to identify small molecule antagonists of the vitamin D receptor (VDR) signaling pathway - cell viability counter screen (AID 743225). Further: nearly all actives have a fitted effect of over 50% in size. In a few lines:
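Read-out: CellTiter-Glo luminescence measured 30 min after reagent addition at room temperature. Cells were VDR-bla HEK 293T exposed 16 h at 37C, 5% CO2, to compound with 3 nM final calcitriol agonist.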

The nature of experiment [3]: qHTS assay to identify small molecule agonists of the NFkB signaling pathway (AID 1159509; active means well fitted curve in the direction sought with a large enough effect in the signal ratio in the repeat runs, not every such curve was filed as active; the % refers to the signal ratio; further: series mostly up to about 61 µM). In a few lines: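 NFkB-bla ME-180 cells carry a beta-lactamase reporter under an NF-kB response element. They were plated overnight, then exposed to compounds for 5 h at 37 C. Read-out is LiveBLAzer FRET after 1.5 hr at room temperature (405 nm excitation; 460/530 nm emission).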

Experiment [4] in a line: qHTS assay to identify small molecule agonists of the NFkB signaling pathway - cell viability counter screen (AID 1159515; calls by dose curve; further: series mostly up to about 61 µM; nearly all actives have a fitted effect of over 55% in size). The method, boiled down: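 Luminescence from CellTiter-Glo (30 min, room temperature) gives viability, measured in the same wells as the beta-lactamase reporter read. Cells were NFkB-bla ME-180, 2,000 per well, treated 5 hr with compounds.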
Experiment [5] is described as follows: qHTS assay to identify small molecule agonists of the endoplasmic reticulum stress response signaling pathway (AID 1159516; active means well fitted activation curve with a large enough effect in the signal ratio in the repeat runs, not every such curve was filed as active; the % refers to the signal ratio). In a few lines: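 Read-out is beta-lactamase cleavage of a FRET substrate (405 nm excitation; 460 and 530 nm emissions) in ESRE-bla HeLa cells after a 5 hr compound exposure at 37 C. Substrate incubation ran 2 hr at room temperature.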

Experiment [6] can be described thus: qHTS assay to identify small molecule agonists of the endoplasmic reticulum stress response signaling pathway - cell viability counter screen (AID 1159517; calls by dose curve;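 further: HeLa cells carrying an ER stress response element beta-lactamase reporter; series mostly up to about 61 µM; nearly all actives have a fitted effect of over 50% in size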). The method, boiled down: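 ESRE-bla HeLa cells, 1,500 per well, seeded overnight then treated with compounds for 5 hr at 37 C. After the beta-lactamase read, viability in the same wells is measured by CellTiter-Glo luminescence after 30 min at room temperature.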

The nature of experiment [7]: qHTS assay to identify small molecule antagonists of the retinoid-related orphan receptor gamma (ROR-gamma) signaling pathway - cell viability counter screen (AID 1159520). Further: nearly all actives have a fitted effect of over 50% in size. The method, boiled down:
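Tet-on ROR gamma CHO cells were given compounds for 2 hr, then doxycycline hyclate at 1 uM final, and incubated 16 hr at 37 C. Viability was measured as ATP content by CellTiter-Glo luminescence.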

Experiment [8] deals with Nuclear receptor ROR-gamma (Homo sapiens) (UniProt P51449). Kind of experiment: qHTS assay to identify small molecule antagonists of the retinoid-related orphan receptor gamma (ROR-gamma) signaling pathway (AID 1159521). In a few lines:
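CHO Tet-on RORγ, RORE-luc reporter. Cpd 2 h pre-incubation, then dox hyclate 1 uM final, 16 h, 37 C/5% CO2. ONE-Glo luminescence; decrease = antagonist.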

Experiment [9] is described as follows: qHTS assay to identify small molecule agonists of the AP-1 signaling pathway - cell viability counter screen (AID 1159525; calls by dose curve; further: nearly all actives have a fitted effect of over 55% in size). In a few lines:
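AP-1-bla ME-180 cells in Opti-MEM with 0.5% dialyzed FBS, compound exposure 5 h at 37 C in 15-point titration. Viability read in the same wells as ATP content by CellTiter-Glo luminescence, normalised to tetra-n-octylammonium bromide and DMSO controls.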

The nature of experiment [10]: qHTS assay to identify small molecule agonists of the AP-1 signaling pathway (AID 1159526; calls by dose curve).
Experiment [11] is described as follows: qHTS assay to identify small molecule agonists of the RXR signaling pathway - cell viability counter screen (AID 1159529). Further: nearly all actives have a fitted effect of over 50% in size. Further: potency means the concentration at half of the fitted maximal effect. The method, boiled down:
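HEK 293T RXRa-bla cells, 2% CS-FBS; 5 h settle; cpd 16 h 37 C, 5% CO2; CellTiter-Glo 30 min RT, luminescence. Tetraoctyl ammonium bromide as positive control.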

Experiment [12] can be described thus: qHTS assay to identify small molecule antagonists of the retinoid acid receptor (RAR) signaling pathway - cell viability counter screen (AID 1159551). Further: nearly all actives have a fitted effect of over 35% in size. The method, boiled down: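 Luminescent ATP quantitation (CellTiter-Glo) gave cell viability in C3RL4 cells exposed to test chemicals for 6 h at 37 C alongside 1 uM final retinol.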
Experiment [13] can be described thus: qHTS assay to identify small molecule agonists of the retinoic acid receptor (RAR) signaling pathway (AID 1159553). Further: potency means the concentration at half of the fitted maximal effect. In a few lines: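 Luminescence from a RARE-driven luciferase reporter in C3RL4 cells served as the read-out, measured after 30 min with detection reagent at room temperature. Compounds in DMSO were applied for 6 hr at 37 C following overnight seeding.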

The target in experiment [14] is Retinoic acid receptor RXR-alpha (Homo sapiens) (UniProt P19793). As to the kind of experiment: qHTS assay to identify small molecule agonists of the RXR signaling pathway (AID 1159527; calls by dose curve; further: nearly all actives have a fitted effect of over 35% in size). In a few lines:
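Read-out: beta-lactamase FRET ratio (405 nm excitation, 460 and 530 nm emission) after 2 hr substrate loading at room temperature. Cells were RXR-alpha-UAS-bla HEK 293T treated with compounds for 16 hr in 2% charcoal-stripped FBS medium.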

Experiment [15] can be described thus: qHTS assay to identify small molecule antagonists of the retinoic acid receptor (RAR) signaling pathway (AID 1159552; further: nearly all actives have a fitted effect of over 50% in size). In a few lines: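 Cells of the C3RL4 line were seeded, incubated overnight, then dosed with compounds in DMSO followed immediately by retinol (1 uM final). Six hours later luciferase detection reagent went in; signal was measured after 30 min at RT.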

Experiment [16] is described as follows: qHTS assay to identify small molecule antagonists of the estrogen related receptor (ERR) signaling pathway - cell viability counter screen (AID 1224818). Further: series mostly up to about 46 µM. The method, boiled down: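 Multiplexed counter screen to separate cytotoxic compounds from true ERR modulators. ERR cells received DMSO-dissolved compounds after a 6 h pre-incubation, were exposed 17.5 h at 37 C, then assayed with CellTiter-Fluor fluorescence.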

Experiment [17] can be described thus: qHTS assay to identify small molecule antagonists of the estrogen related receptor signaling pathway with the pleiotropic PPARgamma coactivator (PGC) cell viability counter screen (AID 1224822; further: series mostly up to about 46 µM). In a few lines: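 Cells: PGC/ERR, 2,000/well, 1536-well format. Pre-incubation 6 h, 37 C/5% CO2. Compound exposure 17.5 h, 37 C. Detection: CellTiter-Fluor, 30 min, fluorescence.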

Several values for one entry are separate records, joined by “and”; a condition that tells them apart may be missing. Identical values can stand only once. Inconclusive results are not listed. Activity calls are given as the source filed them. Unless noted, the call rests on the fitted dose curve; in most records, active means well fitted curve in the direction sought with a large enough effect in the repeat runs; inconclusive means weak or mixed curves; inactive means no such curve, though single readings can be large; an effect the other way counts as inactive or inconclusive.

Sequence of Retinoic acid receptor RXR-alpha (Homo sapiens) (P19793 whole entry, looked up): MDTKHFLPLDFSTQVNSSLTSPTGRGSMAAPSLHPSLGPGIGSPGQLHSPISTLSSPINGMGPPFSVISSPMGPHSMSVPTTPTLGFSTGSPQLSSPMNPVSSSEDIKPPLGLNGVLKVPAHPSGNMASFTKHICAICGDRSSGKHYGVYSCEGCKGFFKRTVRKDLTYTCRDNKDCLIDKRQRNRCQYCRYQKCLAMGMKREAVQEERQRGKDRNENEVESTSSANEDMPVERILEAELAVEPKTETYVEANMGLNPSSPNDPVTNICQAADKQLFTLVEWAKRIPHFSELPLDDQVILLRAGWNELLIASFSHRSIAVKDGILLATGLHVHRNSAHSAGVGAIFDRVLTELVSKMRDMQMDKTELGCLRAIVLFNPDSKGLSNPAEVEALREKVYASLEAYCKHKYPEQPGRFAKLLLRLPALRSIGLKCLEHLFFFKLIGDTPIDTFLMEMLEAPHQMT

`Cc1cc(NS(=O)(=O)c2ccc(N)cc2)no1`: the Potency result in experiment [1], in experiment [2], in experiment [6], in experiment [7], in experiment [8] and in [9] was “inactive” throughout. Besides, the Potency entry in [10], in experiment [11], in experiment [12] and in experiment [13] was “inactive” each time. For the same compound, the compound was called inactive in experiment [3], in experiment [4] and in [5].

`O=C(O)c1ccc([N+](=O)[O-])cc1`: the Potency entry in [1], in experiment [2], in experiment [6], in [7], in experiment [8] and in experiment [9] was “inactive” each time. Also, the Potency result in experiment [10], in experiment [14], in [11] and in experiment [12] was “inactive” in each case. In addition, the result in [3], in [4] and in experiment [5] was inactive.

In the case of `O=S(=O)(Oc1ccc(Cl)cc1Cl)c1ccccc1`, the Potency entry in experiment [1], in experiment [2], in [6], in [8], in experiment [9] and in experiment [10] was “inactive” throughout. For the same compound, the Potency entry in experiment [11], in experiment [12] and in experiment [15] was “inactive” throughout. For the same compound, the outcome in experiment [3], in experiment [4] and in experiment [5] was inactive. Further, in [13], the Potency is 68.6 µM (active).

For `O=C1O[C@H](CO)[C@@H](O)[C@H](O)[C@H]1O`, the Potency result in experiment [1], in experiment [2], in experiment [6], in [8], in [9] and in experiment [10] was “inactive” each time. Also, the Potency entry in experiment [14], in experiment [11], in experiment [12], in experiment [15] and in experiment [13] was “inactive” each time. Further, the result in [3], in experiment [4] and in experiment [5] was inactive.

For the compound `CCCCCCCCC`, the Potency result in experiment [1], in experiment [2], in experiment [6], in experiment [8], in [9] and in experiment [10] was “inactive” in each case. Further, the Potency result in experiment [14], in [11] and in [12] was “inactive” throughout. Also, the result in experiment [3], in [4] and in [5] was inactive.

With `C=C(C)C(=O)OCC(CC)(COC(=O)C(=C)C)COC(=O)C(=C)C`, the Potency entry in experiment [1], in experiment [6], in experiment [7], in [8], in experiment [9] and in experiment [10] was “inactive” in each case. Also, the Potency result in experiment [14], in experiment [11], in experiment [12], in [15] and in experiment [13] was “inactive” each time. The result in experiment [3] and in experiment [4] was inactive.

Turning to `OC1CCCC1`, the Potency entry in experiment [1], in experiment [2], in [6], in experiment [7], in [8] and in experiment [9] was “inactive” each time. Further, the Potency result in experiment [10], in experiment [14], in [11], in [12], in experiment [15] and in [13] was “inactive” in each case. Moreover, the compound was called inactive in [3] and in experiment [4].

In the case of `CCCCOCCO`, the Potency result in experiment [1], in experiment [2], in experiment [6], in [8], in experiment [9] and in experiment [10] was “inactive” each time. Besides, the Potency entry in [14], in experiment [11], in [12], in experiment [15] and in [13] was “inactive” in each case. In addition, the compound was classed as inactive in experiment [3], in experiment [4] and in experiment [5].

On to `S=c1nc[nH]c2nc[nH]c12`, for which the Potency in [1] was 15.1 µM (active) and 10.6 µM (active); in experiment [11], 3.01 µM (active). Moreover, the call in experiment [3], in experiment [4] and in experiment [5] was inactive. The Potency result in [8], in experiment [9], in [10], in experiment [15] and in experiment [13] was “inactive” in each case.

As for `CC(=O)[C@@]1(O)CC[C@H]2[C@@H]3CCC4=CC(=O)CC[C@]4(C)[C@H]3CC[C@@]21C`, the Potency entry in experiment [1], in [2], in experiment [6], in experiment [8], in [9] and in experiment [10] was “inactive” throughout. Also, the Potency entry in experiment [11], in experiment [12], in experiment [15] and in experiment [13] was “inactive” throughout. Moreover, the outcome in experiment [3], in experiment [4], in experiment [5], in experiment [16] and in experiment [17] was inactive.
